Source: PubChem BioAssay (National Center for Advancing Translational Sciences (NCATS))
This excerpt belongs to a sample that is enriched for hits.
Pf Dd2 inh – qHTS Primary assay for Inhibitors of Plasmodium falciparum Dd2 growth in vitro; Potency, µM (doses to about 28.9 µM), inactives show at the top dose activity, negative = inhibition, most hits filed as inhibitors; 120,000 compounds, 4.3% hits; AID 1347417, 2020; P. falciparum Dd2 growth, SYBR Green, 72 h; active = well fitted inhibition curve with a large enough effect;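 note: plate controls were DMSO vehicle for no effect and reference drug for full effect; nearly all actives have a fitted effect of over 65% in size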
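Infected erythrocytes (Dd2, 0.3% parasitemia, 2.5% hematocrit final) are added to compound in RPMI-1640/Albumax II medium, grown 72 h at 37C in low oxygen, then lysed with saponin/Triton-X containing SYBR Green and read by fluorescence.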
* = called active by the depositor; i = inactive; [ ] = remark or other dose. Potency is the fitted concentration of half-maximal effect.

SMILES	Pf Dd2 inh
N#Cc1cccc(S(=O)(=O)N[C@@H]2CCOC[C@H]2OCc2cscn2)c1	-6%
Cc1nn(-c2ccc(F)cc2)c(Oc2ccc(F)cc2F)c1CCC(=O)NCc1ccco1	i
Cc1cc2ncc(C(=O)NCC(F)F)cn2n1	4%[44.1 µM]
COc1ccc(-c2nn(-c3ccccc3C)cc2CN(C)CCN2CCOCC2)cc1F	11µM*
O=S(=O)(c1ccccc1)c1nc(-c2cccs2)oc1N1CCCCC1	14%
Cc1ccc2[nH]c(=O)c(CN3CCCN(c4ccncc4)CC3)cc2c1	-9%
Cc1nc(-c2cccs2)cc([C@H]2CN3CC[C@H]2C[C@@H]3CNC(=O)CSCC(=O)O)n1	-4%
O=C(C1CCCC1)N1C[C@@H](COc2ccncc2)[C@H](c2ccccn2)C1	0%
Cc1nc(C)n(CCCNC(=O)C2CCN(C(=O)C3CCC3)CC2)n1	-4%
Cc1nn(Cc2ccccc2)c(C)c1[C@@H]1C=C[C@@H](NS(=O)(=O)c2cccs2)C1	13µM*
COCCCNC(=O)c1cc2c(=O)[nH]c(C)cn2n1	21%
Cc1oc2c(c1C(=O)N1CCOCC1)CN(C(=O)c1ccncc1)CC2	-28%
Cc1ncc2n1C(=O)N(C1CCN(Cc3ccncc3)CC1)C2	30%[44.1 µM]
CC(C)(Oc1nn(Cc2cccc(Cl)c2)c2ccccc12)C(=O)NCc1ccncc1	-6%[44.1 µM]
CCN(CC)S(=O)(=O)c1ccc(NC(=O)c2c(C)oc3ncnc(N4CCCCC4)c23)cc1	32%
CCOC(=O)C1=C(C)N=C2SC=C(CC(=O)N3CCC(C)CC3)N2C1c1cccc(OC)c1 (stereo not given)	-18%
Cc1cc(C)cc(OCC(=O)c2ccc3c(c2)N(CC(=O)NCc2ccccc2)C(=O)CO3)c1	i
Cc1ccc(NC(=O)c2cnc(N3CCCCC3)c3ccccc23)cc1Cl	-22%
COc1cc2c(cc1OCc1ccccc1)N([S+](=O)([O-])c1ccc3c(c1)CCO3)CC21CCN(C)CC1	3.5µM*
CCOC(=O)c1ccc(N2C(=O)c3n[nH]c(-c4cccs4)c3C2c2cccc(OC)c2)cc1 (stereo not given)	3.5µM*
CC1(c2noc(-c3ccccn3)n2)CCN(C(=O)CCc2nc3ccc(Cl)cc3[nH]2)CC1	5.6µM*
COCCN1CCCCCC(O)c2cc(C(=O)N3CCN(c4ncccn4)CC3)ccc21 (stereo not given)	i
O=C(NCc1cccc(Cl)c1)C1CCN(C(=O)c2ncn3c2COC(c2ccccc2)C3)CC1 (stereo not given)	i
Cc1cnc(C)c(N2CCC(COc3cnc4c(ccn4CC(N)=O)c3)CC2)n1	-16%[44.1 µM]
CN1CCCN(C[C@@H]2CN(C(=O)c3ccnc4ccccc34)C[C@@H]2CO)CC1	-7%
SMILES	Pf Dd2 inh
Cc1ccc(NC(=O)C2CCN(S(=O)(=O)c3cccc4nsnc34)CC2)cc1F	-16%
CN(C)C[C@H]1O[C@@H](CO)[C@@H](O)[C@H]1N1CCN(c2cccc(C(F)(F)F)c2)CC1	i
Cc1cn2nc(C(=O)NCc3ccc(F)cc3)cc2c(=O)[nH]1	-8%
CCOc1ccccc1CN1CCN(Cc2nccn2CC)CC1CCO (stereo not given)	i
O=C1CC2CCCC(C1)N2[S+](=O)([O-])c1ccccc1	3%[44.1 µM]
O=C(Cc1ccccc1)N1CCCC2(C1)Nc1cccnc1NC2=NC1CCCC1 (stereo not given)	i[5.79 µM]
O=C(NCC(F)F)C1CN(c2ccccc2)C(=O)N1 (stereo not given)	i
Cc1ccccc1C(=O)N1CCC(N2CCCCCC2=O)CC1	-4%[44.1 µM]
CNC(=O)[C@@H]1CN(C(=O)COc2ccc(Cl)cc2)C[C@H]1COC	-9%
O=C(NCC1CC1)c1cccc(OC2CN(C3CCOCC3)C2)c1	i
Cc1ncc2c(c1CNC(=O)c1cccc(OC(F)F)c1)CCNC2	-12%
COc1cccc(CN2CCC3(CC2)CC(O)CCO3)c1OC (stereo not given)	-13%
OC1(c2csc(CN3CCN(c4ccccn4)CC3)n2)CCN(CC2CCCCC2)CC1	-8%
COc1ccc(CCc2nc3nccc(-c4ccc(F)cc4)n3n2)cc1OC	-11%
CCOc1ccccc1NC(=O)N1CCC(c2noc(COC)n2)C1 (stereo not given)	-7%
O=C(Nc1ccc2c(N3CCCC3)ncnc2c1)c1cc(F)ccc1Cl	5µM*
O=C([C@H]1C[C@H](Oc2ccccc2)CN1C(=O)Cc1ccccc1F)N1CCOCC1	-19%
Cc1ccc(CC(=O)N[C@@H]2CN(c3ccncn3)C[C@H]2CN(C)C)cc1	7%
COc1ccc(-c2cc([C@H]3CN4CC[C@H]3C[C@@H]4CNC(=O)Nc3ccccc3)n(C)n2)cc1OC	5.6µM*
CCCC(=O)N1CCC2(CC1)NCCc1c2[nH]c2ccc(OC)cc12	-8%
C#C[C@H]1CN2CC[C@H]1C[C@@H]2CNC(=O)Nc1cccc(SC)c1	i
COc1ccc(-n2ncc(C(=O)NCCc3ccsc3)c2C2CCN(C(=O)OC(C)(C)C)CC2)cc1	-27%
COc1ccccc1C(=O)Nc1c(C(=O)N2CCN(c3ccc(F)cc3)CC2)oc2ccccc12	50%
COc1ccc(Nc2c3c(nc4ccccc24)CCC3)cc1Cl	i
COc1ccc(CNC(=O)c2cnn(-c3ccc(OC)cc3)c2C2CCN(C(=O)OC(C)(C)C)CC2)cc1	-23%
SMILES	Pf Dd2 inh
O=C(NCCn1nc(-c2ccccc2)ccc1=O)C1NCCc2[nH]cnc21 (stereo not given)	-13%
O=[S+]1([O-])NCC2(CCN(CC3CCCC3)C2)Oc2ncccc21 (stereo not given)	13µM*
O=C(CN1C(=O)C2(SCC(=O)N2c2ccc(F)c(F)c2)c2ccccc21)Nc1cccc(Cl)c1 (stereo not given)	13µM*
Cc1ccccc1NC(=O)N1CCCC(Cn2c(C3CC3)nc3cccnc32)C1 (stereo not given)	i
Cc1nc(-c2cccs2)cc([C@H]2CN3CC[C@H]2C[C@@H]3COC(=O)Nc2ccc(C(C)C)cc2)n1	7.1µM*
CC1CCc2c(sc(NC(=O)COc3ccccc3)c2C(=O)Nc2ccccc2Cl)C1 (stereo not given)	98%
C1=CCC(c2nc(C3CCOCC3)nn2-c2cccnc2)C1	2%
COc1cc2c(cc1OC)C(C[C@H]1CN(C(=O)Nc3ccc(F)cc3)CC[C@H]1CC(=O)O)=NCC2	-22%
CCCNC(=O)N1CCC(c2noc(COc3ccc(C)cc3)n2)CC1	8.9µM*
COCCN1C(=O)c2cccn2CC1CNC(=O)CC(C)C (stereo not given)	1%
O=C(Cc1cccc(Cl)c1)N1CCC2(CC1)CC(O)CCO2 (stereo not given)	-11%
O=C(Nc1ccccc1)c1ccc(-c2cccc3c2CCNC3)o1	11µM*
CCc1ccccc1CN1CCCC12Cc1ccccc1CNC2=O (stereo not given)	8.9µM*
CCOc1ccccc1NC(=O)N1CCCC(c2noc(COc3ccccc3)n2)C1 (stereo not given)	5.6µM*
Cc1ccccc1C(=O)N1C[C@@H](F)C[C@H]1C(=O)N1CCOCC1	-8%
CCCNC(=O)N1C[C@@H]2C(=O)N(C(CC)c3cccs3)C(=O)[C@@H]2C1 (stereo not given in full)	0%
COc1ccc(Cl)cc1NC(=O)Nc1c[nH]c(=O)[nH]c1=O	37%
O=C(Cc1ccccc1)N1[C@H]2CC[C@@H]1c1cnc(-c3ccccc3)nc1C2	i
CC[C@H]1CN(C(=O)Nc2cccc(OC)c2)CC[C@H]1CC(=O)NCc1cccnc1	1%[44.1 µM]
